# Test results taken from ChEMBL document CHEMBL1961873, “Compounds: GSK PKIS; Assays: Nanosyn kinase panel” (2012).
# Tests used:
# [1] = target: T1, Inhibitor of nuclear factor kappa-B kinase subunit epsilon (Homo sapiens) (UniProt Q14164); conditions: at 1 µM;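 also: reported values are averaged percent inhibition figures against human IKKε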
# T1 sequence (whole entry): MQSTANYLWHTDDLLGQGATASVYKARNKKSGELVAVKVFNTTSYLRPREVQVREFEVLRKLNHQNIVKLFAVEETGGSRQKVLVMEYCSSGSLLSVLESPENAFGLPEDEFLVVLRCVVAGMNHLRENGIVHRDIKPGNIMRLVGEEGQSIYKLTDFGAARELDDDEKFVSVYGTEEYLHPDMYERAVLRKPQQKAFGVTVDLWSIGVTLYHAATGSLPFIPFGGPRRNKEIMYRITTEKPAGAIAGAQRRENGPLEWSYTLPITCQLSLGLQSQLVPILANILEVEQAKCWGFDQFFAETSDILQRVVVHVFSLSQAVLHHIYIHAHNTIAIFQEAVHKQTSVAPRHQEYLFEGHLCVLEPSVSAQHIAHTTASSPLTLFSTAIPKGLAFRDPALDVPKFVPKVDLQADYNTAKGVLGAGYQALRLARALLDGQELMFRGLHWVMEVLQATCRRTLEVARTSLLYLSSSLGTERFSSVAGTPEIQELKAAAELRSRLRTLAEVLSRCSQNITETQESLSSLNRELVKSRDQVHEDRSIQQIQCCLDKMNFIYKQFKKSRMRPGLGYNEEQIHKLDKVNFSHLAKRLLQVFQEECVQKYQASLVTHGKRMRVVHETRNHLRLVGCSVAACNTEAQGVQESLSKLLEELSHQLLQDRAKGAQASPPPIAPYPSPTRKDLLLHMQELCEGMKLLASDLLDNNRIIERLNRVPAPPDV
# [2] = target: T2, Serine/threonine-protein kinase Nek1 (Homo sapiens) (UniProt Q96PY6); conditions: at 0.1 µM
# T2 sequence (whole entry): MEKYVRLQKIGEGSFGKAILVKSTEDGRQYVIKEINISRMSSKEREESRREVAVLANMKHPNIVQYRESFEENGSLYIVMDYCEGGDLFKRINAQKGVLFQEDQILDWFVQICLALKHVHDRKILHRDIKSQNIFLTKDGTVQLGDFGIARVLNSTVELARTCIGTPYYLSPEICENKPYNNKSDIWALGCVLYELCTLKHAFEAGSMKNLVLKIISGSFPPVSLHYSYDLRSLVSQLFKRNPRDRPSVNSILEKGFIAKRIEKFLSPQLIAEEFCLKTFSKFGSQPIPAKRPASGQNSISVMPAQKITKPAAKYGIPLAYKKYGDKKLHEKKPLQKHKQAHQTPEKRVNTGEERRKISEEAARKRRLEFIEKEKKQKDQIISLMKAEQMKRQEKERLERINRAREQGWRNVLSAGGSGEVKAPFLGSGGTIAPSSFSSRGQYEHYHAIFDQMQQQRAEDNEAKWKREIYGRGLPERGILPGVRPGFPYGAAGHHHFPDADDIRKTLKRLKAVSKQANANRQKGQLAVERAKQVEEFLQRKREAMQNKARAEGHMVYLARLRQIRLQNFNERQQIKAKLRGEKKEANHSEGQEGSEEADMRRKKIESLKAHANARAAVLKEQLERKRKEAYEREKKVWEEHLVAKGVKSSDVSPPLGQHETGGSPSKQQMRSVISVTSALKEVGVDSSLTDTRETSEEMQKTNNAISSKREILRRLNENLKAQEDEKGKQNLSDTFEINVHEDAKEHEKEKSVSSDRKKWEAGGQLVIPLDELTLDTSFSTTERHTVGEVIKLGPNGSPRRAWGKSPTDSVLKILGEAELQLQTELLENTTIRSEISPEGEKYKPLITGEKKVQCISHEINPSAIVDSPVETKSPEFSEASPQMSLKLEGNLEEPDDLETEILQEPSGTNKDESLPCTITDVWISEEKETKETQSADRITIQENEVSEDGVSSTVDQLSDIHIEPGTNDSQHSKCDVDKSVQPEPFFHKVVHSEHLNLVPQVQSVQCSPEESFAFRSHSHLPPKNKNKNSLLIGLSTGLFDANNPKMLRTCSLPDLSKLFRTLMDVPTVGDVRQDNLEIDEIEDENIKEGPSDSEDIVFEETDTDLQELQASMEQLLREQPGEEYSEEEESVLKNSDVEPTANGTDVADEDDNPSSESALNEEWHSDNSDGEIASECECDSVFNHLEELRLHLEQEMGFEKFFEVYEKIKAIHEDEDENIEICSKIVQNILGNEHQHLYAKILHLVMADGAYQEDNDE
# [3] = target: T2, Serine/threonine-protein kinase Nek1 (Homo sapiens); conditions: at 1 µM
# [4] = target: T3, Serine/threonine-protein kinase Nek2 (Homo sapiens) (UniProt P51955); conditions: at 0.1 µM
# T3 sequence (whole entry): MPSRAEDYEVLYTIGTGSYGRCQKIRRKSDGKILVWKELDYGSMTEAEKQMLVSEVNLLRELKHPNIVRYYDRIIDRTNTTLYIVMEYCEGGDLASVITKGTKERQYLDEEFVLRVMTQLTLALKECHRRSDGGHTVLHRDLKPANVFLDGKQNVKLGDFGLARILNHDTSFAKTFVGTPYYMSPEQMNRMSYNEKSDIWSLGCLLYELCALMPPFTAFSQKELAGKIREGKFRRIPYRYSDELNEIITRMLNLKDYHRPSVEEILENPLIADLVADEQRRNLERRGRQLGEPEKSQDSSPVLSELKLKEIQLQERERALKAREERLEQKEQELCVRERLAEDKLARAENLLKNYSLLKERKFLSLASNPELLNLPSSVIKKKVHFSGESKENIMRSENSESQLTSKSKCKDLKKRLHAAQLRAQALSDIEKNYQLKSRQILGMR
# [5] = target: T3, Serine/threonine-protein kinase Nek2 (Homo sapiens); conditions: at 1 µM
# [6] = target: Serine/threonine-protein kinase Nek6 (Homo sapiens) (UniProt Q9HC98); conditions: at 0.1 µM
# [7] = target: Serine/threonine-protein kinase Nek6 (Homo sapiens) (UniProt Q9HC98); conditions: at 1 µM
# [8] = target: Serine/threonine-protein kinase Nek7 (Homo sapiens) (UniProt Q8TDX7); conditions: at 0.1 µM
# [9] = target: Serine/threonine-protein kinase Nek7 (Homo sapiens) (UniProt Q8TDX7); conditions: at 1 µM
# [10] = target: T4, Serine/threonine-protein kinase Nek9 (Homo sapiens) (UniProt Q8TD19); conditions: at 0.1 µM;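 also: reported value is the mean percent inhibition of NEK9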
# T4 sequence (whole entry): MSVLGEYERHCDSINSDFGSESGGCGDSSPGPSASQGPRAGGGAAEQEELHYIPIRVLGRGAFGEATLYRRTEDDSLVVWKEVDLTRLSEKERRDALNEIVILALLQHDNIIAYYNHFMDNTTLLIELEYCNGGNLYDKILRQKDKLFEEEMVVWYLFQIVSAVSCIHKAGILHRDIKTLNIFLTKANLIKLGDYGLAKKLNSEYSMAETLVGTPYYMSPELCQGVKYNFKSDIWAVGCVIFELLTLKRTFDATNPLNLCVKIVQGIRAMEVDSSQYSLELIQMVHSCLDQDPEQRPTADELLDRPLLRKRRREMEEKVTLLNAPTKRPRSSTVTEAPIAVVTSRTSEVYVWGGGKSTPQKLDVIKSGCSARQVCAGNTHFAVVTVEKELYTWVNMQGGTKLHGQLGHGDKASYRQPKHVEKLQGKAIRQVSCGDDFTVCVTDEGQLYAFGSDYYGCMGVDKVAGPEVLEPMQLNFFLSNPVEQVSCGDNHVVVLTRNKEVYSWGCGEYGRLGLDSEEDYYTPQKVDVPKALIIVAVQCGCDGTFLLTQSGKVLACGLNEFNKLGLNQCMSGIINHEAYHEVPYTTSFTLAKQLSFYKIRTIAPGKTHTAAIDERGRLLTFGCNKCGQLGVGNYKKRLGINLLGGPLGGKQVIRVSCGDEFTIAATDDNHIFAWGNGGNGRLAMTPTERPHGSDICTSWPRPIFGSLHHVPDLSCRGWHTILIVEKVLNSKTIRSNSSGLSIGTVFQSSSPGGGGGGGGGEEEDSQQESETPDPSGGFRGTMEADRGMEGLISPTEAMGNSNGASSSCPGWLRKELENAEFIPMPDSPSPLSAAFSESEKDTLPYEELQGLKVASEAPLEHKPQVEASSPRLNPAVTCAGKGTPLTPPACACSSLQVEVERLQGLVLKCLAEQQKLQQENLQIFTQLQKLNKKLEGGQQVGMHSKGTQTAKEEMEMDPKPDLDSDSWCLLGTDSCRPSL
# Sequence of Serine/threonine-protein kinase Nek6 (Homo sapiens) (Q9HC98 whole entry): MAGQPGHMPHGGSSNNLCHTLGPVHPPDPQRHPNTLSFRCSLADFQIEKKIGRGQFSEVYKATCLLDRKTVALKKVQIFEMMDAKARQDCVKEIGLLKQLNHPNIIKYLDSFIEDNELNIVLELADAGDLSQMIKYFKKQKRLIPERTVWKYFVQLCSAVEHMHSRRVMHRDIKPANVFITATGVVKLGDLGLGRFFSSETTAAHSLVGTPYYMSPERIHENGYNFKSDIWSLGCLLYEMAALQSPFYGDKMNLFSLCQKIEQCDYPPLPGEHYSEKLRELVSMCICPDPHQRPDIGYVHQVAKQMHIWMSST
# Sequence of Serine/threonine-protein kinase Nek7 (Homo sapiens) (Q8TDX7 whole entry, looked up): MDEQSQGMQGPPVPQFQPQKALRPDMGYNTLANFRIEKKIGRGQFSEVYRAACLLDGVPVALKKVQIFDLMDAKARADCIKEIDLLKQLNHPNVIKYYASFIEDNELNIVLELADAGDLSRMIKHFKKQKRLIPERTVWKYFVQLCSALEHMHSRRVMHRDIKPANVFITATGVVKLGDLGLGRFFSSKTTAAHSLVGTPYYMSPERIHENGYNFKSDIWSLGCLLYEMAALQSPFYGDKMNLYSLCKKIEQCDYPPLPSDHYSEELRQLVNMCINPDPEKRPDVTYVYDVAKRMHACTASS
compound,measurement,setting,value
N#Cc1ccc2c(-c3ccnc(NC4CC4)n3)c(-c3ccc(F)cc3)nn2c1,inhibition,[1],3.7%
same,inhibition,[2],0.87%
same,inhibition,[3],2.03%
same,inhibition,[4],2.22%
same,inhibition,[5],1.83%
same,inhibition,[6],1.63%
same,inhibition,[7],1.52%
same,inhibition,[8],1.73%
same,inhibition,[9],2.38%
same,inhibition,[10],3.27%
